# Bioassay records: PubChem BioAssay, National Center for Advancing Translational Sciences (NCATS)
# Most compounds without a hit are left out; they make up all but 19% or so of the library.
# DT40 TDP1 CPT = growth inhibition of DT40 Tdp1-/-;hTDP1 cells with camptothecin (screen for TDP1 inhibitors); chicken DT40 Tdp1-/-;hTDP1 cells + 20 nM CPT, ATP luminescence, 48 h; Potency, µM (highest dose often 46.2 µM), inactives show at the highest dose activity change, negative = growth inhibition, usual class: inhibitors; hit rate 12% among 420,000; AID 686979; also: potency is read from the fitted curve at half-maximal effect; % is scaled to controls: 0 for no effect and ±100 for the full control effect; nearly all actives have a fitted effect of over 55% in size
#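 Chicken DT40 Tdp1-/- cells stably complemented with human TDP1 were seeded at 400 cells/well in medium containing 20 nM camptothecin, exposed to pin-transferred compounds, and grown at 37 °C for at least 48 hr. Viability was read as ATP luminescence.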
# MCF10A rereplic = induces DNA re-replication in MCF 10a normal breast cells. hit rate 2.9% among 350,000. Potency, µM (highest dose often 46.1 µM), for inactives: at the highest dose activity, positive = re-replication, actives largely listed as activators. MCF 10A DNA re-replication, Hoechst nuclear intensity, 48 h. AID 624296; also: potency is read from the fitted curve at half-maximal effect; % of control where 0% means no effect; nearly all actives have a fitted effect of over 50% in size
# IL1B secr inh = inflammasome signaling inhibition, IL-1 beta readout; THP-1 LPS/ATP IL-1B secretion, AlphaLISA, 16 h; stronger effect = lower value; activity change, % at 57.5 µM; hit rate 4.7% among 360,000; AID 743279; in the data active = activity change below about -50%; inconclusive = mostly about -30% to -49%; also: % is scaled to controls: 0 for no effect and ±100 for the full control effect
#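 Secreted IL-1B measured by AlphaLISA bead assay after 16 h compound exposure of THP-1 cells; compounds (final up to 57.5 uM) added 1 h before LPS (250 ng/mL) and ATP (1.25 mM) stimulation; lower signal means less secretion.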
# Chronic BCR inh = blocks chronic active B-cell receptor signaling; hit rate 0.05% among 340,000; ABC-DLBCL IkBa-CBG/CBR reporter, luminescence ratio, 4 h; Potency, µM (highest dose often 46.1 µM), without a hit: at the top dose activity change, negative = inhibition, most hits filed as inhibitors; active = well fitted inhibition curve with a large enough effect in the signal ratio, with a control signal flat, not every such curve was filed as active; inconclusive = small, poorly fitted or top-dose-only effect, or effect the other way, or a change in a side signal; the % refers to the signal ratio;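 also: potency is read from the fitted curve at half-maximal effect; plate controls were basal doxycycline-induced cells for no effect and cells given 10 µM MG132 for full effect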
#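 Doxycycline induced both beetle luciferases in TMD8 lymphoma cells; IKK-driven degradation limits the IkappaBalpha-fused green signal, while red luminescence normalises for cell number and nonspecific effects. Compounds tested up to 46 uM, 4 hrs.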
# DT40 TDP1 no CPT = qHTS for Inhibitors of human tyrosyl-DNA phosphodiesterase 1 (TDP1): qHTS in cells in absence of CPT | DT40 Tdp1-/- hTDP1 cells, no CPT, ATP luminescence, 48 h | Potency, µM (series often up to 46.2 µM), for the others: top-dose activity change, negative = growth inhibition, most hits filed as inhibitors | hit rate 15% among 420,000 | AID 686978, 2013; also: potency is read from the fitted curve at half-maximal effect; % is scaled to controls: 0 for no effect and ±100 for the full control effect; nearly all actives have a fitted effect of over 55% in size
#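 Growth kinetics read by CellTiter-Glo luminescence after ≥48 hr at 37 °C. Cells: DT40 Tdp1-/- stably carrying human TDP1, 400 per well, compound exposure in the absence of CPT (DMSO vehicle).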
# SW480 rereplic = induces DNA re-replication in SW480 colon adenocarcinoma cells; SW480 DNA re-replication, Hoechst DNA content imaging, 48 h; Potency, µM (titrated, usually from 46.1 µM), without a hit: at the top dose re-replication activation, usual class: activators; hit rate 1.8% among 340,000; also: potency is read from the fitted curve at half-maximal effect; % of control where 0% means no effect; nearly all actives have a fitted effect of over 55% in size
#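 Treated cells incubate 48 hr (37 C, 5% CO2), are stained 40 min with Hoechst, and nuclear fluorescence is enumerated; a rise in nuclei with high DNA signal marks re-replication.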
# An asterisk follows results filed as active; u = inconclusive; x = not tested or not shown; ! = a repeat was not active; [ ] = remark or other dose. Unless noted, calls follow the shape of the dose curve; as a rule, active = well fitted curve in the direction sought with a large enough effect; inconclusive = small, poorly fitted or top-dose-only effect, or another doubt; inactive = no such curve, though single readings can be large; an effect the other way counts as inactive or inconclusive.
SMILES,DT40 TDP1 CPT,MCF10A rereplic,IL1B secr inh,Chronic BCR inh,DT40 TDP1 no CPT,SW480 rereplic
CCOC(=O)N1CCC(N2Cc3cccc(C(=O)Nc4ccc(N(CC)CC)cc4C)c3C2=O)CC1,u,0%,-6,1%,16µM*,-11%
Cn1c(C(=O)NCCN2CCN(c3ccccc3F)CC2)cc2c(=O)n(C)c3ccccc3c21,18µM*,0%,4,0%,23µM*,2%
CCCCN1CCCCC1(C)C(=O)NCc1ccc2c(c1)OCO2 (stereo not drawn),u,x,17,x,u,x
O=C(CC1C(=O)N(c2ccc(Cl)cc2)C(=S)N1CCc1ccncc1)Nc1ccc(F)cc1 (stereo not drawn),u,-13%,-63*,u,u,0%
O=C(c1ccc(-n2cncn2)c([N+](=O)[O-])c1)N1CCN(S(=O)(=O)c2ccccc2F)CC1,-13%,8%,11,-1%,u,-4%
O=C(O)c1cccc(S(=O)(=O)N2CCC(n3nnc4cc(C(F)(F)F)ccc43)CC2)c1,-3%,6%,12,8%,-6%,-4%
Cn1c(C(=O)NCCCN2CCN(c3ccc(F)cc3)CC2)cc2c(=O)n(C)c3ccccc3c21,u,0%,2,x,u,-2%
CCCN[C@H]1CCc2nc(N)sc2C1,u,8%,-4,x,17µM*!,-2%
CCC(=O)NC(c1cccs1)c1ccc2cccnc2c1O (stereo not drawn),2.9µM*,22%,112,-16%,4.6µM*,u
COc1cc(/C=C(\NC(C)=O)C(=O)N2CCCCC2)ccc1OC(C)=O,9%,5%,7,-1%,11%,-3%
CCOC(=O)N1CCN(C(=O)Cc2ccccc2OC)CC1,-12%,-1%,15,0%,-12%,-17%
COc1cccc(CNC(=O)CCNS(=O)(=O)c2ccc(C)cc2)c1,-17%,-2%,-4,4%,-23%,-9%
COc1ccc(C2=Nn3c(nnc3-c3ccccc3F)SC2)cc1OC1CCCC1,x,u,x,5.8µM*,x,u
O=C(Nc1ccc(-c2cn3ccccc3n2)cc1)c1cccs1,18µM*,u,-93*,u,15µM*,u
Fc1ccc(-c2nn(-c3ccccc3)cc2CNCc2ccccc2)cc1,u,u,-90*,-4%,u,-1%
CCCC(=O)NC(c1ccco1)c1cc(Cl)c2cccnc2c1O (stereo not drawn),3.7µM*,u,72,u,4.6µM*,u
Cc1ccc(C)c(CC(=O)N2CCCCC2c2cc(C(=O)Nc3cccc(C#N)c3)no2)c1 (stereo not drawn),23µM*,x,20,x,23µM*,x
COc1ccc(CNC(=O)CC2C[C@H](C(=O)N3CCOCC3)[C@@]3(CCC4CCCC4)c4[nH]c5ccccc5c4CCN3C2=O)cc1OC (stereo partly drawn),u,-6%,-27,1%,23µM*,u
O=C(CCc1nnc(CCc2ccccc2)o1)NC(c1cccnc1)C(F)(F)F (stereo not drawn),-13%,17%,0,0%,2%,-7%
O=C(NCc1ccc(F)cc1F)[C@@H]1CCCN1C(=O)[C@@H]1CCCN1C(=O)c1cccs1,u,x,0,x,-13%,x
CCc1nn2c(=O)cc(COC(=O)c3cccc(NC(=O)COc4ccccc4F)c3)nc2s1,18µM*,x,x,x,u,x
Cn1c(=O)c2cccnc2c(=O)n1C,0%,x,25,x,9%,x
Cc1cc(NC(=O)CSCC(=O)N2CCN(c3cccc(C)c3C)CC2)no1,u,4%,18,-9%,-28%,-27%
CCOC(=O)C1(CCOC)CCN(Cc2ccc3nonc3c2)CC1,-21%,15%,11,0%,-17%,-5%
O=C(c1ccc(F)cc1)C1CCN(CCn2c(=O)[nH]c3ccccc3c2=O)CC1,7.3µM*!,-1%,-25,-9%,u,-15%
SMILES,DT40 TDP1 CPT,MCF10A rereplic,IL1B secr inh,Chronic BCR inh,DT40 TDP1 no CPT,SW480 rereplic
Cc1cc(N2CCOCC2)nc2ccc(NC(=O)CCC(=O)N3CCCCC3)cc12,-13%,8%,-5,2%,-16%,6%
COC1CC(N)C2OC(c3ccccc3)OCC2O1 (stereo not drawn),-2%,x,21,x,-19%,x
COC(=O)CNC(=O)c1sc2ncn(CC(=O)Nc3ccc(C)c(Cl)c3)c(=O)c2c1C,u,4%,-81*,-10%,-23%,-7%
O=C1Nc2ccc([N+](=O)[O-])cc2OC1CCN1CCN(Cc2ccc3c(c2)OCO3)CC1 (stereo not drawn),13%,-2%,-51*,u,u,-1%
COc1cccc(NC(=S)N(CCCN2CCCC2)Cc2cccn2Cc2ccc(Cl)cc2)c1,u,12%,u,u,18µM*,u
Cn1c(=N)n(CC(=O)C(C)(C)C)c2ccccc21,u,u,-8,u,-49%,11%
COc1ccc(OCCOCCOc2ccc(C)cc2[N+](=O)[O-])cc1,-5%,14%,14,-6%,-29%,7%
CC(C)(C)c1nn2cnnc2n(/N=C/c2ccc(O)cc2)c1=O,0%,3%,4,0%,-1%,-7%
CC(=O)C[C@H](O)CC(=O)[C@H]1OC(=O)[C@H](C)C/C=C\Cc2ccccc21,2%,5%,8,9%,16%,u
Clc1ccc(-c2nnc3c4ccccc4nc(N4CCOCC4)n23)cc1Cl,18µM*,u,0,u,10µM*,-13%
CCOc1c(Br)cc(/C=C(\C#N)C(=O)NC2CC2)cc1OC,u,8%,-13,3%,u,2%
Cc1ccc(C)c2[nH]c(=O)c(CCNC(=O)c3ccc(S(=O)(=O)N4CCCC4)cc3)cc12,u,-13%,u,0%,u,3%
CCOc1ccccc1NC(=O)CCS(=O)(=O)c1ccc2c(c1)CCN2C(C)=O,u,0%,13,-1%,-19%,0%
C[C@@H](C(=O)Nc1ccc2ccccc2c1)[C@H]1C[C@]1(C)[C@H](NS(=O)(=O)c1ccccc1)c1ccccc1,u,3%,u,3%,21µM*,1%
O=C1CC(c2ccccc2)Cc2[nH]c(=O)c(-c3nc(-c4ccc(F)cc4)cs3)cc21 (stereo not drawn),5.2µM*,x,x,x,3.3µM*,x
Cc1ccc(-c2cc(=O)c3cc(Cl)ccc3[nH]2)cc1,x,x,x,-27%,x,x
CCCCC[C@@H](C)N1C[C@H](COCc2ccccc2)Oc2cc(N3CC[C@@H](N(C)C)C3)ccc2S1(=O)=O,23µM*,x,-92*,x,21µM*,x
CN1C(=O)C(C)(C)c2cc(S(=O)(=O)N3CCCC(C(=O)NCc4ccccc4Cl)C3)ccc21 (stereo not drawn),u,0%,2,10%,23µM*,-2%
COc1ccc(/C=C/C(=O)c2cccs2)c(OC)c1,1.1µM*,x,x,x,2.4µM*,x
CC(=O)CCC(=O)N1CCC(n2nccc2NC(=O)c2ccccc2C)CC1,-13%,6%,16,2%,0%,9%
CCCN(Cc1nc2cc(Cl)ccc2c(=O)[nH]1)C(=O)c1ccc(S(=O)(=O)N2CCCC2)cc1,u,10%,-20,u,21µM*,12%
CSCc1cccc(C(=O)OC(C)C(=O)Nc2c(C)n(C)n(-c3ccccc3)c2=O)c1 (stereo not drawn),16%,1%,-20,-3%,6%,2%
O=C(/C=C/c1ccc([N+](=O)[O-])cc1)Nc1cccc(S(=O)(=O)NC2=NCCCCC2)c1,15µM*,10%,u,u,15µM*,1%
